Test results reported in PubChem BioAssay (NCI).
The panel holds about 83,000 compounds, 20% with a hit somewhere; the sample as a whole holds those more often.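 Values shown are percent growth following 48 h exposure of cells in 96-well plates to a single concentration of compound; below 10 was considered active.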 Unmarked numbers belong to inactive results. Active and inactive are the calls of the source.

system: HOP-62 NSCLC; assay: NCI-60 one-dose screen, 48 h (100 = growth as untreated, 0 = no growth, -100 = all killed); settings: 10 µM unless noted

Going from `O=C(Nc1cccc(Cl)c1)Oc1c(Br)c(Br)c(Br)c(Br)c1Br` to `O=C(CNCCO)Nc1ccc2ncnc(Nc3ccc(OCc4cccc(F)c4)c(Cl)c3)c2c1`, the growth rises from 56.1% to 87%.

Going from `CN1CCN(Cc2ccc(NC(=O)c3cncc(C#Cc4cnccc4C(F)(F)F)c3)cc2C(F)(F)F)CC1` to `CN1CCN(c2cnc(C(=O)Nc3cc(F)cc4cccnc34)cn2)CC1`, the growth rises from 80.5% to 98.6%.

Compared with `CN(C)Cc1c(-c2ccccc2)[nH]c2ccccc12`, `CCCCCN1C=C/C(=C\C(=O)N(C)c2cccc3ccccc23)c2ccccc21` is higher in growth: 80.3% for the first, 102% for the second.

Going from `CCN(CC)CCCC(Nc1c2ccc(Cl)cc2nc2ccc(OC)cc12)c1ccc(Cl)cc1` (stereo unspecified) to `CC(C)Cc1ccc(C(C)C(=O)NCc2c[nH]c3ccc(Cl)cc23)cc1` (stereo unspecified), the growth rises from 25.4% to 99.7%.

Compared with `CSc1nnc2c(=O)n(C)c(=O)n(C)c2n1`, `CCCOc1nc(SCCC)nc2c1cnn2-c1ccccc1` is higher in growth: 116% for the first, 126% for the second.

Compared with `C=CCn1c(SCC(=O)Nc2ccc(C(=O)/C=C/c3cc(OC)c(OC)c(OC)c3)cc2)nnc1-c1cc(-c2ccc(S(C)(=O)=O)cc2)nc2ccccc12`, `O=C(Nc1nc2ccc(C(=O)N3CCN(c4ccc(Cl)c(Cl)c4)CC3)cc2s1)c1ccc(NCCc2ccccc2)c([N+](=O)[O-])c1` is lower in growth: 111% for the first, 96.6% for the second.

Compared with `CCNC(=O)c1[nH]cc(-c2ccc(OC)cc2)c1-c1cc(OC)cc(OC)c1`, `COc1cc2nc(-c3ccc(C#N)cc3)[nH]c(=O)c2cc1OC` is lower in growth: 97.5% for the first, 92.8% for the second.

First: COc1ccc(/C=N/C2=C(C#N)C(c3ccccc3[N+](=O)[O-])c3ccc4ccccc4c3O2)cc1 (stereo unspecified)
Second: COc1ccc(-c2nc(N/N=C/c3cccc(O)c3)nc(N3CCOCC3)c2C#N)cc1
The growth of the first is higher: 103% for the first, 90.7% for the second.

Compared with `Cc1ccccc1-c1cc(Cc2ccc(F)cc2)c(=O)[nH]n1`, `O=C1Nc2ccccc2/C1=N/c1nc(-c2ccc(Cl)cc2)cs1` is lower in growth: 95% for the first, 56% for the second.

Going from `COC(=O)Nc1ccc(NC(=O)OC)cc1` to `Cc1nc2sc(C(=O)Nc3ccccc3)c(N)c2cc1C(=O)c1ccc(C(F)(F)F)cc1`, the growth rises from 77.7% to 91.1%.

Compared with `O=C(OCc1nc2nc(Cl)nc(N3CCOCC3)c2[nH]1)n1ccnc1`, `Cn1c(COC(=O)NCCN2CCOCC2)nc2c(N3CCOCC3)nc(-c3ccccc3)nc21` is lower in growth: 30.4% for the first, 23.2% for the second.

Compared with `CCCCCCN(C)Cc1ccc(OCCOc2ccc(CN(C)CCCCCC)cc2)cc1`, `CCCCCCCCCCCCCCCCCCOc1ccccc1N` is higher in growth: 17.9% for the first, 90.9% for the second.

Going from `COc1cc(-c2nc3occn3c2-c2ccnc(NCCNS(=O)(=O)c3ccc(Cl)cc3)n2)ccc1F` to `CS(=O)(=O)c1ccc(-c2cc3c(oc2=O)-c2ccccc2OC3O)cc1` (stereo unspecified), the growth rises from 93.3% to 94.9%.

Compared with `S=c1[nH]cccc1-c1nnc2n1Nc1nc3ccc(Cl)cc3cc1CS2`, `Nc1c(C(=O)Nc2cccc3ccncc23)sc2nc3c(cc12)C(=O)CCC3` is lower in growth: 108% for the first, 62.8% for the second.

Going from `Cc1c([N+](=O)[O-])cc(C(C)(C)C)cc1[N+](=O)[O-]` to `Nc1c(Cl)cc([N+](=O)[O-])cc1Br`, the growth rises from 76.2% to 109%.

Going from `Cc1n[nH]c(C)c1-c1c(C)n[nH]c1C` to `Fc1ccccc1CSc1ncnc2nc[nH]c12`, the growth rises from 34.5% to 93.4%.

Going from `NC(=O)CN1CCN(c2ccccc2Cl)CC1` to `C=C(C)[C@H]1CC/C(C)=C/CC[C@]2(C)O[C@H]2CC/C(COC(=O)[C@@H](OC(C)=O)[C@H](NC(=O)c2ccccc2)c2ccccc2)=C\[C@@H]1O`, the growth falls from 104% to 97.6%.

In the case of `Clc1ccc(N2N=C(c3cccc(Nc4ccncc4)c3)CC2c2ccc(Br)cc2)cc1` (stereo unspecified), the growth is reported as -39.3% (active).
With `O=C1c2cccnc2C(=O)c2nc3cc(N4CCN(C5CC5)CC4)ccc3nc21` the growth was -56.6% (active).
`CC(=O)OCC(=O)C1(O)C(C)CC2C3C=C(C)C4=Cc5c(cnn5-c5ccccc5)CC4(C)C3C(O)CC21C` (stereo unspecified) was tested, and the growth was 7.4% (active).
With `C(=C\c1n(Cc2ccc3ccccc3c2)c(-c2ccccc2)c(-c2ccccc2)[n+]1Cc1ccc2ccccc2c1)/c1ccccc1` the growth was -84.5% (active).

system: NCI-H460 lung; assay: as above; settings: 10 µM unless noted

Compared with `O=C(Nc1cccc(Cl)c1)Oc1c(Br)c(Br)c(Br)c(Br)c1Br`, `O=C(CNCCO)Nc1ccc2ncnc(Nc3ccc(OCc4cccc(F)c4)c(Cl)c3)c2c1` is lower in growth: 99.7% for the first, 88.7% for the second.

Going from `CN1CCN(Cc2ccc(NC(=O)c3cncc(C#Cc4cnccc4C(F)(F)F)c3)cc2C(F)(F)F)CC1` to `CN1CCN(c2cnc(C(=O)Nc3cc(F)cc4cccnc34)cn2)CC1`, the growth rises from 71.6% to 103%.

Going from `CN(C)Cc1c(-c2ccccc2)[nH]c2ccccc12` to `CCCCCN1C=C/C(=C\C(=O)N(C)c2cccc3ccccc23)c2ccccc21`, the growth rises from 99.5% to 105%.

Compared with `CSc1nnc2c(=O)n(C)c(=O)n(C)c2n1`, `CCCOc1nc(SCCC)nc2c1cnn2-c1ccccc1` is lower in growth: 114% for the first, 101% for the second.

Compared with `C=CCn1c(SCC(=O)Nc2ccc(C(=O)/C=C/c3cc(OC)c(OC)c(OC)c3)cc2)nnc1-c1cc(-c2ccc(S(C)(=O)=O)cc2)nc2ccccc12`, `O=C(Nc1nc2ccc(C(=O)N3CCN(c4ccc(Cl)c(Cl)c4)CC3)cc2s1)c1ccc(NCCc2ccccc2)c([N+](=O)[O-])c1` is higher in growth: 97.2% for the first, 110% for the second.

Going from `CCNC(=O)c1[nH]cc(-c2ccc(OC)cc2)c1-c1cc(OC)cc(OC)c1` to `COc1cc2nc(-c3ccc(C#N)cc3)[nH]c(=O)c2cc1OC`, the growth rises from 99% to 105%.

Compared with `COc1ccc(/C=N/C2=C(C#N)C(c3ccccc3[N+](=O)[O-])c3ccc4ccccc4c3O2)cc1` (stereo unspecified), `COc1ccc(-c2nc(N/N=C/c3cccc(O)c3)nc(N3CCOCC3)c2C#N)cc1` is lower in growth: 91.4% for the first, 83.8% for the second.

Going from `Cc1ccccc1-c1cc(Cc2ccc(F)cc2)c(=O)[nH]n1` to `O=C1Nc2ccccc2/C1=N/c1nc(-c2ccc(Cl)cc2)cs1`, the growth falls from 107% to 67.7%.

Going from `COC(=O)Nc1ccc(NC(=O)OC)cc1` to `Cc1nc2sc(C(=O)Nc3ccccc3)c(N)c2cc1C(=O)c1ccc(C(F)(F)F)cc1`, the growth falls from 106% to 70.2%.

Going from `CCCCCCCCCCCCCCCCCCOc1ccccc1N` to `Fc1ccccc1CSc1ncnc2nc[nH]c12`, the growth rises from 47.6% to 97.8%.

Going from `COc1cc(-c2nc3occn3c2-c2ccnc(NCCNS(=O)(=O)c3ccc(Cl)cc3)n2)ccc1F` to `CS(=O)(=O)c1ccc(-c2cc3c(oc2=O)-c2ccccc2OC3O)cc1` (stereo unspecified), the growth rises from 88.8% to 91.7%.

Compared with `S=c1[nH]cccc1-c1nnc2n1Nc1nc3ccc(Cl)cc3cc1CS2`, `Nc1c(C(=O)Nc2cccc3ccncc23)sc2nc3c(cc12)C(=O)CCC3` is lower in growth: 102% for the first, 11.6% for the second.

Going from `CC(C)Cc1ccc(C(C)C(=O)NCc2c[nH]c3ccc(Cl)cc23)cc1` (stereo unspecified) to `C=C(C)[C@H]1CC/C(C)=C/CC[C@]2(C)O[C@H]2CC/C(COC(=O)[C@@H](OC(C)=O)[C@H](NC(=O)c2ccccc2)c2ccccc2)=C\[C@@H]1O`, the growth falls from 99.7% to 89%.

First: Cc1c([N+](=O)[O-])cc(C(C)(C)C)cc1[N+](=O)[O-]
Second: Nc1c(Cl)cc([N+](=O)[O-])cc1Br
The growth of the first is lower: 102% for the first, 114% for the second.

Work on `NC(=O)CN1CCN(c2ccccc2Cl)CC1` yielded a growth of 111%.

For `CCN(CC)CCCC(Nc1c2ccc(Cl)cc2nc2ccc(OC)cc12)c1ccc(Cl)cc1` (stereo unspecified), the growth was -69.2% (active).
`Clc1ccc(N2N=C(c3cccc(Nc4ccncc4)c3)CC2c2ccc(Br)cc2)cc1` (stereo unspecified) was tested, and the growth was -82.6% (active).
For `O=C(OCc1nc2nc(Cl)nc(N3CCOCC3)c2[nH]1)n1ccnc1`, the growth was 3.6% (active).
For `Cn1c(COC(=O)NCCN2CCOCC2)nc2c(N3CCOCC3)nc(-c3ccccc3)nc21`, the growth was 1.27% (active).
For `O=C1c2cccnc2C(=O)c2nc3cc(N4CCN(C5CC5)CC4)ccc3nc21`, the growth was -54.1% (active).
In the case of `CC(=O)OCC(=O)C1(O)C(C)CC2C3C=C(C)C4=Cc5c(cnn5-c5ccccc5)CC4(C)C3C(O)CC21C` (stereo unspecified), the growth is reported as 6.3% (active).
`CCCCCCN(C)Cc1ccc(OCCOc2ccc(CN(C)CCCCCC)cc2)cc1` was tested, and the growth was -77.5% (active).
For `Cc1n[nH]c(C)c1-c1c(C)n[nH]c1C`, the growth was -35.1% (active).
In the case of `C(=C\c1n(Cc2ccc3ccccc3c2)c(-c2ccccc2)c(-c2ccccc2)[n+]1Cc1ccc2ccccc2c1)/c1ccccc1`, the growth is reported as -84.1% (active).
